From PubChem BioAssay AID623868 (Vanderbilt High Throughput Screening Facility, 2012)
Hit rate of the full screen: of about 2,100 compounds, about 760 (36%) were called active.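 The calls were made as follows: active = thallium-flux fluorescence traces judged by eye to show enhanced or reduced glutamate response, manual score 1 or -1, so both directions (some results past the limit were not filed as active); inactive = the rest, including fluorescent or raised-baseline compounds.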 A selection follows.

Experiment: thallium influx changes without GIRK channels – cell-based, HEK-293 rmGlu8, no GIRK, thallium flux, counter-screen for GIRK activator project, confirmation (AID 623868);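 also: extra codes mark interference with 3 for fluorescent and 4 for baseline rise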
Conditions: thallium flux fluorescence, at 10 µM, actives lie on both sides, codes: 1 enhancer, -1 blocker, 0 none, thallium stimulus containing EC20 glutamate
For `CCn1c(=S)[nH]c2nc3c(cc2c1=O)CCCC3`, the manual score was 1 (active). With `Oc1[nH]c2c(Cl)cc(Cl)cc2c1N=NC(=S)NCC1CCCO1` (centres undefined) the manual score was 1 (active). For `O=C(Nc1cccc(S(=O)(=O)c2cccc(NC(=O)C3CC3)c2)c1)C1CC1`, the manual score was 0.5 (inactive). For `CC(C)C(=O)Nc1ccccc1N1CCN(C(=O)c2ccccc2)CC1`, the manual score was -1 (active). With `CCCC(=O)NC(c1cccs1)c1cc([N+](=O)[O-])c2cccnc2c1O` (centres undefined) the manual score was 0 (inactive). In the case of `O=C(Nc1nnc(-c2ccco2)o1)c1ccc2ccccc2c1`, the manual score is reported as 1 (active). In the case of `O=C(NNC(=S)Nc1cccc2ccccc12)c1cccc(Br)c1`, the manual score is reported as 1 (active). In the case of `COc1ccc(C(OC(=O)c2cccs2)C(=O)NCC2CCCO2)cc1` (centres undefined), the manual score is reported as 0 (inactive). With `CCOC(=O)c1[nH]c(C)c(C(=O)NC2CCCCC2)c1C` the manual score was 0 (inactive). In the case of `O=C(Nc1nnc(-c2ccc(Cl)cc2)o1)c1ccc(N2C(=O)CCC2=O)cc1`, the manual score is reported as 1 (active). For `CCC(=O)Nc1ccc2c(c1)ncn2-c1ccc(OC)cc1`, the manual score was 0 (inactive). With `CCOC(=O)CSc1nc2c(sc3ccccc32)c(=O)n1CCCN1CCOCC1` the manual score was 0 (inactive). In the case of `COc1ccc(S(=O)(=O)N(CC(=O)N2CCN(c3ccccc3)CC2)c2ccccc2)cc1`, the manual score is reported as 0 (inactive). In the case of `CC(C)C1Cc2c(sc3[nH]c(=S)n(Cc4ccccc4)c(=O)c23)CO1` (centres undefined), the manual score is reported as 1 (active). For `Cc1cccc(S(=O)(=O)Nc2cccc3c2C(=O)c2ccccc2-3)c1`, the manual score was 1 (active). For `CCN(CC)S(=O)(=O)c1cccc(-c2n[nH]c(=S)n2/N=C/c2ccc(C(=O)OC)cc2)c1`, the manual score was 1 (active). In the case of `C=CCN(CC=C)S(=O)(=O)c1ccc(NC(=S)NC(=O)c2ccco2)cc1`, the manual score is reported as 0.5 (inactive). In the case of `O=C1N=C(c2ccccc2)S/C1=C\c1cccs1`, the manual score is reported as 3 (inactive). With `Clc1ccccc1-c1nn2c(COc3ccccc3)nnc2s1` the manual score was 0 (inactive). In the case of `O=C(NC(=S)Nc1cc(C(F)(F)F)ccc1Cl)c1ccccc1`, the manual score is reported as 0 (inactive). With `CC1=CC(C)(C)n2c(O)c(N=NC(N)=S)c3cccc1c32` the manual score was 0.5 (inactive). For `O=C(Cc1ccccc1)Nc1nc(-c2cccs2)cs1`, the manual score was 0 (inactive). For `CCCn1c(=N)n(CCOc2ccc(OC)cc2)c2ccccc21`, the manual score was 0 (inactive). For `C/C(=N/NC(=O)c1cc(Cl)ccc1O)C12CC3CC(CC(C3)C1)C2`, the manual score was 0 (inactive). For `CCCCN(C)CC(O)Cn1cc(/C=C/C(=O)c2cccs2)c2ccccc21` (centres undefined), the manual score was 3 (inactive). In the case of `CCOC(=O)CSc1nc2ccc(Nc3nc(N4CCOCC4)nc(N4CCOCC4)n3)cc2s1`, the manual score is reported as 0 (inactive). In the case of `CCCC1=C(C(=O)OCC)C(c2ccc(F)cc2)n2ncnc2N1` (centres undefined), the manual score is reported as -0.5 (inactive). For `CCN(Cc1ccccc1)C(c1ccccn1)c1nnnn1C1CCCCC1` (centres undefined), the manual score was 0 (inactive). For `Cc1ccc(S(=O)(=O)n2cnc3cc([N+](=O)[O-])ccc32)cc1C`, the manual score was 0 (inactive). In the case of `Cc1cccc(C(=O)NC(=S)NNC(=O)c2cccs2)c1`, the manual score is reported as 1 (active). For `O=C(NC(=S)N(Cc1ccccc1)Cc1ccccc1)c1ccccc1F`, the manual score was 1 (active). With `S=C1Nc2cc(Cl)ccc2Sc2ccccc21` the manual score was 1 (active). With `COc1ccc(-c2nnc(CSc3nc4ccccc4c(=O)n3C)o2)cc1OC` the manual score was -1 (active). For `CCOc1ccc(C2=NNC(c3cccs3)=Nc3ccc(OC)cc32)cc1`, the manual score was 0 (inactive). With `Clc1ccc2c(c1)C(N1CCNCC1)Cc1ccccc1S2` (centres undefined) the manual score was 0 (inactive). For `Cc1ccc(-c2cc(-c3n[nH]c(=S)o3)c3ccccc3n2)cc1`, the manual score was 1 (active). In the case of `CN(CCC#N)C(=O)CSc1ncnc2sc(-c3ccccc3)cc12`, the manual score is reported as 0 (inactive). In the case of `Cc1ccccc1C(=O)NC(=S)Nc1ccc(Oc2ccc(Cl)cc2)cc1`, the manual score is reported as 0 (inactive). With `S=c1[nH]nc(COc2ccccc2)n1C1CCCCC1` the manual score was 1 (active). In the case of `COC(=O)C1=NN(c2ccccc2)C2C(=O)N(c3ccccc3OC)C(=O)C12` (centres undefined), the manual score is reported as 0 (inactive). For `Cn1c(CNc2nc3ccccc3n2CCN2CCCCC2)nc2ccccc21`, the manual score was 0 (inactive). With `CC12CC3CC(C)(C1)CC(C(=O)NC(=S)N1CCOCC1)(C3)C2` the manual score was 1 (active). With `Fc1ccc2nc(Nc3nc4c(F)cc(F)cc4s3)sc2c1` the manual score was 1 (active). For `COCCCNc1c2c3c(cccc3[nH]c1=O)C(=O)c1ccccc1-2`, the manual score was 3 (inactive). In the case of `CC(=O)Nc1nnc(C)s1`, the manual score is reported as 0 (inactive). In the case of `COc1cccc(NC(=O)C(Sc2nc3ccccc3c(=O)n2CC(C)C)c2ccccc2)c1` (centres undefined), the manual score is reported as 1 (active). With `CCOC(=O)C1=C(c2ccccc2)NC(SC)=C(C#N)C1c1ccco1` (centres undefined) the manual score was 0 (inactive). With `CCN(c1ccc2c(c1)OCO2)S(=O)(=O)c1cc(Br)cc2c1N(C(=O)C1CC1)CC2` the manual score was 0 (inactive). With `Cc1ccc(NC(=S)NNc2ncc(C(F)(F)F)cc2Cl)c(C)c1` the manual score was 1 (active). With `CN=c1scc(-c2cccs2)n1/N=C/c1ccc(O)c(O)c1O` the manual score was 0 (inactive). For `O=C(Nc1ccncc1)c1ccc2c(c1)C(=O)N(C1CCCCC1)C2=O`, the manual score was 0 (inactive). With `O=C(Nc1nc(-c2ccccn2)cs1)c1ccc(Br)s1` the manual score was 1 (active). In the case of `C=CCNC(=S)Nc1nc2c(cc1C(=O)OCC)CCCC2`, the manual score is reported as 1 (active). With `O=C(CSCc1ccc(Br)cc1)N=Nc1c(O)[nH]c2ccccc12` the manual score was 1 (active). With `Fc1ccc(/C=N/n2c(-c3cccs3)n[nH]c2=S)cc1` the manual score was 1 (active). With `Cc1cc(=O)n2[nH]c(C)c(-c3ccccc3)c2n1` the manual score was -0.5 (inactive). With `CCn1c(-c2ccc(-c3ccccc3)cc2)c[nH]c1=S` the manual score was 0 (inactive). With `CC(C)c1ccc(-n2cccc2/C=C2/C(=N)N3C=CSC3=NC2=O)cc1` the manual score was 0 (inactive). For `CCOc1cc(C(=O)NCc2ccncc2)cc(OCC)c1OCC`, the manual score was 0 (inactive). With `COc1cc(/C=C(\C#N)C(=O)Nc2cccnc2)ccc1OC(C)C` the manual score was 0 (inactive). For `C=CCNc1nc(N2CCCC2)nc2ccccc12`, the manual score was 0 (inactive). For `O=C(C1CCCN(Cc2cccs2)C1)N1CCCCCC1` (centres undefined), the manual score was 0 (inactive). In the case of `O=C(N/N=C/c1ccc(Sc2ccccn2)o1)c1cc2ccccc2cc1O`, the manual score is reported as 1 (active). With `Cc1ccccc1Cn1c(=N)n(CC(=O)c2ccco2)c2ccccc21` the manual score was 0 (inactive). For `CCOC(=O)c1ccccc1NC(=O)CSc1nnc(Cc2cccn2C)n1-c1ccc(C)cc1`, the manual score was -1 (active). In the case of `O=C(NC(NC(=S)Nc1ccc(Cl)cc1Cl)C(Cl)(Cl)Cl)c1cccc([N+](=O)[O-])c1` (centres undefined), the manual score is reported as 1 (active). In the case of `CCCCCCc1cc2cc(C(=O)NC)c(=N)oc2cc1O`, the manual score is reported as 3 (inactive). With `COc1ccc(C(=O)NC(=S)NCCO)cc1Br` the manual score was 1 (active). For `Cc1cc(N2C(=O)C(O)=C(C(=O)c3ccc(C)o3)C2c2cccs2)no1` (centres undefined), the manual score was -1 (active). In the case of `CC1(C)NC(=O)N(CC(O)COc2ccc(-c3ccc(C#N)cc3)cc2)C1=O` (centres undefined), the manual score is reported as 0 (inactive). For `COC(=O)c1c(NC(=S)NC(=O)c2ccco2)sc2c1CCCC2`, the manual score was 0 (inactive). In the case of `CCOC(=O)C(C)Sc1nnc(-c2c[nH]c3ccccc23)n1C` (centres undefined), the manual score is reported as 0 (inactive). For `COC(=O)c1sc(NC(=S)NC(=O)c2cccc(C)c2)nc1C`, the manual score was 1 (active). For `Cn1c(-c2sc3ccccc3c2Cl)n[nH]c1=S`, the manual score was 1 (active). With `CN1CCN(Cc2cccc(Oc3ccc(Cl)cc3)c2)CC1` the manual score was 0 (inactive). In the case of `O=C(CSc1nnc(-c2cccnc2)o1)OC1CCCCC1`, the manual score is reported as -0.5 (inactive). For `CC12CC3CC(C)(C1)CC(C(=O)NC(=S)N1CCCCC1)(C3)C2`, the manual score was 1 (active). In the case of `CC1=C(C(=O)Nc2cccnc2)C(c2ccc3c(c2)OCO3)C2=C(CCCC2=O)N1` (centres undefined), the manual score is reported as 0 (inactive). In the case of `CCCCn1c(-c2ccc(Cl)cc2)nc2c(=O)n(C)c(=O)[nH]c21`, the manual score is reported as 0 (inactive). With `COc1ccc(N(CC(=O)NC2CCCC2)C(=O)Cn2nnc(-c3ccc(C)cc3)n2)cc1` the manual score was 0 (inactive). With `CC(=O)Nc1ccc(SCC(=O)c2cc(C)n(-c3ccccc3F)c2C)cc1` the manual score was 0.5 (inactive). For `Cc1ccc(C(C(=O)NC2CCCC2)N2CCCC(C)C2)cc1` (centres undefined), the manual score was 0 (inactive). With `Fc1cccc(/C=N/NC(=S)Nc2ccccc2Cl)c1` the manual score was 1 (active). In the case of `O=C(Cc1cccs1)Nc1cccnc1`, the manual score is reported as 0 (inactive). With `CCCN(CCC)CC(O)Cn1cc(/C=C/C(=O)c2cccs2)c2ccccc21` (centres undefined) the manual score was 3 (inactive). With `CCc1ccc2c(c1)C1(NN=C(c3ccc(C)cc3)S1)C(=O)N2` (centres undefined) the manual score was 0 (inactive). With `Cc1ccc(OCC(=O)NNC(=O)C(=O)NC(C)(C)C)cc1` the manual score was 1 (active). In the case of `CC(C)(C)C(=O)/C=c1\[nH]c(=O)/c(=C\c2ccc(F)cc2)s1`, the manual score is reported as 0.5 (inactive). For `O=C(CNC1CCCCCC1)Nc1ccc(N2CCCC2)cc1`, the manual score was 0 (inactive). With `COC(=O)COc1ccc(S(=O)(=O)Nc2ccccc2C(=O)OC)cc1` the manual score was -0.5 (inactive). In the case of `CC1CN(C(=O)C2CCCCC2)C(C)CN1C(=O)C1CCCCC1` (centres undefined), the manual score is reported as 0 (inactive). With `CCc1cc(C(=O)NNC(=S)Nc2cccc(C)c2)cs1` the manual score was 1 (active). With `O=C(CSc1nnnn1-c1ccc(O)cc1)Nc1cccc(S(=O)(=O)N2CCCC2)c1` the manual score was 0 (inactive). In the case of `CCOC(=O)N1CCN(C(=O)CN(Cc2ccccc2)S(=O)(=O)c2ccc(OC)c(C)c2)CC1`, the manual score is reported as 0 (inactive). In the case of `CCn1c(=NC(=O)CSC(C)=O)sc2ccccc21`, the manual score is reported as 1 (active). With `COc1ccc(C2CC(c3ccc(Cl)c(Cl)c3)Nc3nc(N)nn32)cc1` (centres undefined) the manual score was 0 (inactive). With `COC(=O)CSc1nnc(SCc2ccc(OC)cc2)s1` the manual score was -0.5 (inactive). In the case of `COc1cc2c(cc1NC(=O)COc1ccccc1OC)oc1ccccc12`, the manual score is reported as 0 (inactive). In the case of `CCCn1nc2cc(C(=O)NCCc3ccc(C)cc3)ccc2c1OCC`, the manual score is reported as 0 (inactive). For `CC(C)n1cc(NC(=O)c2cc(-c3ccccc3)on2)cn1`, the manual score was 1 (active). For `Cc1cccc(N2C(N)=NC(N)=NC23CCCCC3)c1`, the manual score was 0 (inactive). For `CCN(CC)CCCN1C(=O)c2oc3ccccc3c(=O)c2C1c1cccs1` (centres undefined), the manual score was 1 (active). With `O=C(NC(=S)N1CCN(Cc2ccccc2)CC1)c1ccccc1` the manual score was 1 (active). For `CC12CC3(C)CC(C)(C1)CC(C(=O)NC(=S)N1CCOCC1)(C2)C3`, the manual score was 1 (active).
